# Laboratory results: PubChem BioAssay
# Test system: Neuregulin-1 EGF-like domain
# Test: binders of neuregulin-1 EGF-like domain, primary screen, biochemical, small-molecule microarray, 635 nm fluorescence (AID 1081);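 also: binding of the protein to compounds printed on small-molecule microarray slides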
# Details: small-molecule microarray binding, higher = more signal
row,SMILES,composite z-score
1,Cc1ccc(C2CC=C(C(=O)O)CN2S(=O)(=O)c2ccc(C)cc2)cc1 (centres undefined),0.937
2,COc1ccc([Si](C)(C)[C@H]2[C@H](CC(=O)N3CCC[C@H]3CO)O[C@@]3(C(=O)N(Cc4cccc(N5C(=O)COc6ccccc65)c4)c4ccccc43)[C@@H]2C)cc1,0.983
3,CC(CCN1CCc2nc(-c3ccccc3)c(-c3ccccc3)cc2C1)=NOC[C@@H](C)[C@H](OCc1ccccc1)C(C)C,-0.0462
4,CN1C(=O)C2C(C1=O)C1C=C(CCCO)C2C(c2ccc(CN3CCCC3)cc2)N1C (centres undefined),0.725
5,CCc1cc2c(nc1CC)CCN(CCC(C)=NO[C@@H](C)c1cc(-c3c(C)cc(C)cc3C)no1)C2,-0.0858
6,CS(=O)(=O)CCOC(=O)C1=CC(CCCO)=CC(c2cccs2)N(Cc2cccc(OC(F)(F)F)c2)C=C1C(=O)OCCS(C)(=O)=O (centres undefined),1.14
7,O=C1CCCC=C1C(O)CCOCc1ccccc1 (centres undefined),0.28
8,CC(C)=CCCC(C)=CCON=C1[C@H]2CCn3c(=O)n(Cc4cc5c(cc4Cl)OCO5)c(=O)n3[C@H]2[C@H](O)[C@@H]2O[C@H]12,0.177
9,O=C1C2=CC[C@H]3C(=O)N(Cc4ccc5c(c4)OCO5)C(=O)[C@H]3[C@H]2[C@H](O)[C@@H]2O[C@H]12,-0.0029
10,CO[C@@H]1COC(=O)CC=C[C@@H](C)[C@@H]2C=C[C@H](O)[C@@H](COC(=O)[C@H](C)NC(=O)CC=C[C@H]1C)O2,0.849
11,COCCOC(=O)N1C(=O)[C@@]2(c3cc(C#CC4(O)CCCCCC4)ccc31)[C@H](c1ccc(OCCO)cc1)N1[C@H](c3ccccc3)[C@H](c3ccccc3)OC(=O)[C@H]1[C@@H]2C(=O)NC[C@H](O)c1ccccc1,1.13
12,CCCCC(=C=CC[C@H](O)c1ccccc1OCCO)C[C@H](O)COCc1ccccc1,0.554
13,C[C@@H]1C=CCC(=O)OC[C@H](C)C(=O)N2CCC[C@H]2C(=O)OC1,1.04
14,CC(C)c1ccc(NN2C(C(O)c3ccc4c(c3)OCO4)C=CC3C(=O)N(c4ccccc4)C(=O)C32)cc1 (centres undefined),1.24
15,COc1ccc(COC(=O)NN=C2C[C@@H](O)[C@@H](O)[C@@H]3[C@@H]4C(=O)N(c5ccc(F)cc5F)C(=O)[C@@H]4CC[C@@H]23)cc1,-1.13
16,C=C(/C(=C/C[C@@H](OC(=O)c1ccncc1)c1ccc(OCCO)cc1)c1cnc2ccccc2c1)C(C)C,0.694
17,Cn1c(=O)n2n(c1=O)[C@H]1[C@H](O)[C@@H]3O[C@@H]3C(=NOC[C@@H](O)COCc3ccco3)[C@H]1CC2,0.276
18,CCOC(=O)CCN1C(=O)[C@H]2[C@H]3[C@H](O)[C@H](O)CC(=NNC(=O)OCc4ccc(OC)cc4)[C@@H]3CC[C@H]2C1=O,0.574
19,CCCNC(=O)OC[C@H]1O[C@H](CCON=CC[C@@H]2C=C[C@H](OC(C)=O)[C@@H](COC(C)=O)O2)C=C[C@@H]1Oc1ccc(OC)cc1,0.576
20,COC(=O)[C@H](C)NC(=O)CCC1CC(OC(=O)NCc2cccc3ccccc23)CC2(CCCC(COC(=O)NCCc3ccc(Cl)cc3)O2)O1 (some centres undefined),0.73
21,COc1ccc(O[C@H]2C=C[C@@H](c3ccccc3)O[C@@H]2COC(=O)CCC(C)=NO[C@@H](C)c2cc(-c3c(C)cc(C)cc3C)no2)cc1,-1.08
22,CN(C)C(=O)[C@@]1(Cc2ccccc2)N=C(c2ccc(OCCCO)cc2)O[C@H]1c1ccccc1CN=[N+]=[N-],1.2
23,COc1ccc(OC[C@H]2Cc3c(-c4ccccc4)nc4c(c3CO2)CN(CCOc2ccccc2)CC4)cc1,1.11
24,COC(=O)C1=C(C)N(Cc2ccccc2)[C@]23O[C@](C(=O)OC)(C(=O)N2[C@@H]1c1ccccc1)[C@H]1CCOC(=O)[C@H]13,0.815
25,COC(=O)CC=C[C@@H](C)[C@@H](C=NO[C@@H](C)c1cc(-c2c(C)cc(C)cc2C)no1)OC,-0.714
26,COc1ccc(O[C@H]2C=C[C@@H](c3ccccc3)O[C@@H]2COC(=O)CCC(C)=NO[C@H](C)c2cn([C@@H]3COC[C@H]3O)nn2)cc1,0.586
27,CC(C)=NOCc1cccc(-c2cc(-c3ccccc3)no2)c1,0.345
28,CCCNC(=O)OC[C@H]1O[C@H](CCON=C2[C@H]3CCn4c(=O)n(-c5ccccc5)c(=O)n4[C@H]3[C@H](O)[C@@H]3O[C@H]23)C=C[C@@H]1Oc1ccc(OC)cc1,0.0894
29,CC[C@@H](c1ccccc1)n1c(=O)n2n(c1=O)[C@H]1[C@H](O)[C@@H]3O[C@@H]3C(=NOCC(C)C)[C@H]1CC2,0.493
